{"source": "the supplement of paper PMC7156485", "note": "“And” between values parts separate entries of the source, which are not always exact repeats. Equal entries are not always repeated. Structures can show the parent of a compound that is named as a salt. ± gives the standard deviation of the averaged measurements.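 Note: TDF denotes transformed human dermal fibroblasts of mesenchymal origin.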"}
{"test_system": "TDF", "assay": "cell number relative to DMSO (% of DMSO); higher = more cells (less growth inhibition / toxicity)", "conditions": "concentration: 10 µM; 24 h", "outline": "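Using 384-well plates with 800 cells per well in RPMI plus 10% FBS, HCC1569 and TDF cells were exposed to compounds at 10 µM, in triplicate, for 24 h at 37 °C. Imaging of six fields per well at ×10 followed H1.0 and DAPI staining. The reported quantity, H1.0 nuclear intensity or cell number, is a median of replicates given as percent of the plate control, and HCC1569 values were smoothed for positional effects.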"}
{"smiles": "O=Cc1c2[nH]c3ccccc3c2cc2[nH]c3ccccc3c12", "note": "[6-Formylindolo [3,2-B] carbazole]", "cell number": 99}
{"smiles": "COc1cc2ccccc2cc1C(=O)OC(C)C(=O)NCc1ccc(F)cc1", "note": "(stereo not given) [IP3K Inhibitor]", "cell number": 107}
{"smiles": "C#CC(N)CCC(=O)O", "note": "(stereo not given) [gamma-Acetylinic GABA]", "cell number": 99.9}
{"smiles": "OC1C(O)C(O)C(O)C(O)C1O", "note": "(stereo not given) [1,2,3,4,5,6-cyclohexanehexol]", "cell number": "104 ± 7.5"}
{"smiles": "CCCC1OC2CC3C4CCC5=CC(=O)C=CC5(C)C4C(O)CC3(C)C2(C(=O)CO)O1", "note": "(stereo not given) [Budesonide]", "cell number": 94.1}
{"smiles": "COC1=CC(=O)CC(C)C12Oc1c(Cl)c(OC)cc(OC)c1C2=O", "note": "(single isomer, unassigned; (+)) [(+)-Griseofulvin]", "cell number": 108}
{"smiles": "CN(C)CCC(c1ccc(Cl)cc1)c1ccccn1.O=C(O)C=CC(=O)O", "note": "(single isomer, unassigned; (+)) [(+)-Chlorpheniramine maleate]", "cell number": 104}
{"smiles": "COc1nc(C)nc(Cl)c1NC1=NCCN1.Cl", "note": "[Moxonidine hydrochloride]", "cell number": 102}
{"smiles": "CN(C)CCCOC1C(C(O)CO)OC2OC(C)(C)OC21.Cl", "note": "(stereo not given) [Amiprilose hydrochloride]", "cell number": 106}
{"smiles": "Cl.c1ccc(C2CCCC2NC2=NCCCCCCCCCCC2)cc1", "note": "(stereo not given) [MDL 12,330A hydrochloride]", "cell number": 109}
{"smiles": "COc1ccc2c(c1)c(CC(=O)O)c(C)n2C(=O)c1ccccc1", "note": "[1-benzoyl-5-methoxy-2-methylindole-3-acetic acid]", "cell number": 104}
{"smiles": "CCn1cc(C(=O)O)c(=O)c2cc(F)c(N3CCN(C)CC3)cc21.CS(=O)(=O)O.O.O", "note": "[Pefloxacine mesylate dihydrate]", "cell number": 111}
{"smiles": "CCCCCCCCC=CCCCCCCCC(N)=O", "note": "[9,10-Octadecenoamide]", "cell number": 103}
{"smiles": "CCCCC1CCC(c2nc(-c3ccncc3)no2)CC1", "note": "(stereo not given) [4-[5-(4-butylcyclohexyl)-1,2,4-oxadiazol-3-yl]pyridine]", "cell number": 98.3}
{"smiles": "COc1ccc(-c2cc(=O)c3c(O)cc(O)cc3o2)cc1", "note": "[Acacetine]", "cell number": 95.3}
{"smiles": "COc1cc(=O)n(C)c2c(OCC(O)C(C)(C)O)cccc12", "note": "(stereo not given) [Foliosidine]", "cell number": 112}
{"smiles": "CCCC[C@@H](C=O)NC(=O)[C@H](CC(C)C)NC(=O)[C@H](CC(C)C)NC(C)=O", "cell number": 32.2}
{"smiles": "Cl.O=c1n(CCCN2CCN(c3cccc(Cl)c3)CC2)nc2ccccn12", "note": "[Trazodone hydrochloride]", "cell number": 116}
{"smiles": "CCCCCCCCCCCCCC(=O)NC(C)C(O)c1ccccc1", "note": "[L-erythro MAPP]", "cell number": 103}
{"smiles": "COc1ccc(-n2c(SCC#N)nc3sc4c(c3c2=O)CCCC4)cc1", "cell number": 92.5}
{"smiles": "O=C(O)c1cc(=O)c2ccccc2[nH]1", "note": "[Kynurenic acid]", "cell number": 106}
{"smiles": "CS(=O)c1ccc(-c2nc(-c3ccc(F)cc3)c(-c3ccncc3)[nH]2)cc1", "note": "(stereo not given)", "cell number": 107}
{"smiles": "CS(=O)(=O)CCNCc1ccc(-c2ccc3ncnc(Nc4ccc(OCc5cccc(F)c5)c(Cl)c4)c3c2)o1.Cc1ccc(S(=O)(=O)O)cc1.Cc1ccc(S(=O)(=O)O)cc1", "note": "[Lapatinib ditosylate]", "cell number": 94.3}
{"smiles": "O=C(C1CCCCC1)N1CC(=O)N2CCc3ccccc3C2C1", "note": "(stereo not given) [Praziquantel]", "cell number": "103 ± 5.6"}
{"smiles": "CCCCCC(O)C=CC=CC=CC(O)CC=CCCCC(=O)O", "note": "[8(S),15(S)-DIHETE all trans]", "cell number": 96.5}
{"smiles": "Nc1ncnc2c1ncn2C1OC(CO)C(O)C1O", "note": "(stereo not given) [Adenosine]", "cell number": 109}
{"smiles": "CC1=C(CC(=O)O)c2cc(F)ccc2C1=Cc1ccc(S(C)=O)cc1", "note": "(stereo not given) [Sulindac]", "cell number": "111 ± 6.2"}
{"smiles": "COc1ccc(-c2cc(=O)c3ccc(O)cc3o2)cc1", "note": "[Pratol]", "cell number": 87.4}
{"smiles": "COc1cc(C2CC(=O)c3c(O)cc(O)cc3O2)ccc1O", "note": "(stereo not given) [Homoeriodictyol]", "cell number": 99.7}
{"smiles": "NC(N)=NC(=O)c1nc(Cl)c(N)nc1N", "note": "[Amiloride]", "cell number": 103}
{"smiles": "COC1=C2CC(C)=c3c(C(C)=O)c(OC)c(O)c4c3c2c2c(cc(OC)c3c(OC)cc(O)c4c32)C(=O)C1=O", "note": "[Hypocrellin B]", "cell number": 95}
{"smiles": "Cc1cc(Cc2cc(C)cc(C(C)(C)C)c2O)c(O)c(C(C)(C)C)c1", "cell number": "90.7 and 98.5"}
{"smiles": "OC[C@@H](O)[C@H]1NC[C@@H](O)[C@H]1O", "note": "[1,4-Dideoxy-1,4-imino-D-mannitol hydrochloride]", "cell number": 104}
{"smiles": "CCCCCCCCC(O)C=CC=CC=CC(O)CCCC(=O)O", "note": "(stereo not given) [Leukotriene B3]", "cell number": 93.8}
{"smiles": "CCCCCC(O)C=CC1C(O)CC(O)C1CC=CCCCC(=O)O", "note": "(stereo not given) [Prostaglandin F2a]", "cell number": 107}
{"smiles": "COC(=O)c1c(-c2cc(OC)c(OC)c(OC)c2)c2ccnc(OCc3ncccn3)c2c(=O)n1Cc1ccnc(C)c1.Cl", "cell number": 110}
{"smiles": "CN(C)c1nc(N)c(C(=O)N=C(N)N)nc1Cl.Cl", "note": "[5-(N,N-Dimethyl)amiloride hydrochloride]", "cell number": 89.7}
{"smiles": "NC(=O)c1ccccc1", "note": "[Benzamide]", "cell number": 87.1}
{"smiles": "Nc1[nH]nc2nc3ccccc3nc12", "cell number": 104}
{"smiles": "CCCCCC(O)C=CC1=C(CCCCCCC(=O)O)C(=O)CC1", "note": "(stereo not given) [Prostaglandin B1]", "cell number": "108.4 ± 0.5"}
